In PubChem BioAssay AID777 (Sanford-Burnham Center for Chemical Genomics, 2007) one finds inhibition data, which are given here for 60 compounds.

The whole screen tested about 96,000 compounds, of which about 19,000 (20%) were called active. Only a sample is shown. Unmarked numbers belong to inactive results.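 The calls were made as follows: active = blocking of liver enzyme CYP2C9 beyond about 50% at 5 µM (limit read from the data); inactive = the rest.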

The target in this test is Cytochrome P450 2C9 (Homo sapiens) (UniProt P11712). Briefly: blockers of cytochrome P450 2C9 activity – biochemical, luminescence, ADME assay, primary screen (AID 777). Conditions: CYP2C9 Supersomes, luciferin-H conversion, at 5 µM, active compounds read high.
Cytochrome P450 2C9 (Homo sapiens), sequence (P11712 whole entry, looked up): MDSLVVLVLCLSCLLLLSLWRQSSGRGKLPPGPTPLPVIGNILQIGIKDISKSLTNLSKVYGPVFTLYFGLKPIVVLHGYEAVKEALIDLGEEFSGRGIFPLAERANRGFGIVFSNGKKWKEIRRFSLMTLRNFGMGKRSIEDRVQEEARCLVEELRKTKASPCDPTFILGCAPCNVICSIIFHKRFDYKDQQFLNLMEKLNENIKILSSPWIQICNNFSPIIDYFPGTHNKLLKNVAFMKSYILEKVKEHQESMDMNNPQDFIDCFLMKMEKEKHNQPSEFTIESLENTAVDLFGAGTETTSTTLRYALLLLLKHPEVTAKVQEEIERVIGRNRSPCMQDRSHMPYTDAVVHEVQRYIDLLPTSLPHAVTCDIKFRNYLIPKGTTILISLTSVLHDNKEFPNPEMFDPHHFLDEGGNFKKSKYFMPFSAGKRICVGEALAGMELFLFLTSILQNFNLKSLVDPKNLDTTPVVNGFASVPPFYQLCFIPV
Regarding `COc1ccccc1-c1n[nH]c2c1[C@H](C)CC[C@H]2C(C)C`, the inhibition was 36.5%.

For `COc1ccc(C(=O)Nc2nc(-c3ccc(OC)cc3)c(-c3ccc([N+](=O)[O-])cc3)s2)cc1`, the inhibition was 19.7%.

Consider `O=C(CN1C(=O)c2ccccc2S1(=O)=O)N1CCc2ccccc21`, for which the inhibition is -5.2%.

Take `O=C(COC(=O)c1ccccc1SCC(=O)NC1CCCCC1)NC1CCCCC1`: the inhibition was 12.1%.

On to `CCOC(=O)C1=C(CNC2CCCCC2)NC(=O)NC1c1cc(C)ccc1C` (stereo not given), for which the inhibition is 84.7% (active).

On to `CCN(CC)Cc1csc2ccc(Br)cc12`, for which the inhibition is -14.3%.

In the case of `CC12CCC(C(=O)N3CCN(c4ncccn4)CC3)(c3nc4ccccc4nc31)C2(C)C` (stereo not given), the inhibition is 51.5% (active).

Regarding `O=C(NCc1ccc(Cl)cc1)c1cc2c(nc3sccn32)s1`, the inhibition was 17.9%.

As to `COc1c(Br)cc2c(C)c(C(=O)N3CCOCC3)oc2c1Br`, the inhibition was -33.9%.

For `CCN(CC(=O)NCc1cccs1)c1nnnn1-c1ccccc1`, the inhibition is -1.7%.

For the compound `Cc1ccc(Nc2nc(C)cc(C)c2C(N)=O)cc1`, the inhibition was 6.2%.

Consider `CCCc1[nH]nc2c1C(c1c(C)nn(-c3ccccc3)c1Cl)C(C#N)=C(N)O2` (stereo not given), for which the inhibition was 52.8% (active).

As to `CC(C)c1nc(N2CCOCC2)c(C#N)c2c1COC(C)(C)C2`, the inhibition was 61.7% (active).

Consider `COc1ccc(-c2cc3n(n2)CCc2nc4ccccc4n2-3)cc1`, for which the inhibition is -8.6%.

Consider `CC1CCN(c2oc(-c3ccccc3F)nc2C#N)CC1`, for which the inhibition was 80% (active).

With `Cc1c(-c2ccccc2)nc(N)c(C#N)c1-c1cccs1`, the inhibition is 29.3%.

In the case of `CC(C)c1nc2ccc(C(=O)O)cc2[nH]1`, the inhibition is 5.8%.

Regarding `CC(C)OC(=O)C(C#N)c1nc2ccccc2nc1N1CCN(Cc2ccc3c(c2)OCO3)CC1` (stereo not given), the inhibition was 16.9%.

Consider `Cc1cccc(NC(=O)/C(=C\c2ccco2)NC(=O)c2ccccc2)c1`, for which the inhibition is 32.5%.

For `Cc1ccc(-n2c(C)cc(/C=N/Nc3ccc([N+](=O)[O-])cn3)c2C)c(C)c1`, the inhibition was 13.3%.

Take `O=C(COc1ccccc1)NCc1ccc2c(c1)OCO2`: the inhibition was 32.4%.

For the compound `CC(=O)N1CC2(C)CN(C(C)=O)CC(C)(C1)C2=O`, the inhibition was -0.1%.

For `COc1ccc(NC(=O)ON=C2c3ccccc3-c3ccccc32)cc1`, the inhibition is 16%.

On to `COc1cccc(NC(=O)c2nn(C34CC5CC(CC(C5)C3)C4)cc2[N+](=O)[O-])c1`, for which the inhibition is 11.2%.

As for `Cc1noc(C)c1COC(=O)c1cc2ccccc2cc1O`, the inhibition is 91.6% (active).

Take `Cn1c(=O)c2c(ncn2CC(=O)N2CCN(c3ccccc3)CC2)n(C)c1=O`: the inhibition was 6.8%.

As to `COc1ccc(-c2nc(-c3ccccc3)no2)c(OC)c1`, the inhibition was -7%.

As to `CCN(CC)S(=O)(=O)c1ccc2nc(COC(=O)c3n[nH]c4ccccc34)[nH]c2c1`, the inhibition was 77.2% (active).

For `COc1ccc(CCN2C(=O)c3[nH]nc(-c4ccccc4O)c3C2c2ccc(C)cc2)cc1OC` (stereo not given), the inhibition is 58% (active).

For `CCN(CC)S(=O)(=O)c1ccc2c3c(cccc13)C(=O)S2`, the inhibition was -46.8%.

Consider `COC(=O)c1cn(-c2ccccc2)nc1-c1cccnc1`, for which the inhibition is 51.7% (active).

For the compound `COc1ccc(NC(=O)c2sccc2SCC#N)cc1`, the inhibition was 10.4%.

With `COCCn1nnnc1C(c1ccccc1Cl)N1CCN(c2ccccc2OC)CC1` (stereo not given), the inhibition was 39.5%.

With `Cc1nnc(SCC(N)=O)n1CC1CCCO1` (stereo not given), the inhibition is 0.5%.

Take `CCN(CC)CCN1C(=O)C(=O)/C(=C(/O)c2ccccc2)C1c1ccccc1F` (stereo not given): the inhibition was -5.9%.

As for `CCOc1cccc(C(=O)Nc2cnn(Cc3ccccc3)c2)c1`, the inhibition was 10.6%.

As for `Cn1c(SCc2c(F)cccc2Cl)nnc1-c1cnccn1`, the inhibition was -6%.

Take `Cc1ccc2nc3n(c(=O)c2c1)CCC3`: the inhibition is 21%.

With `CC(C)CC(=O)N=C1SC2CS(=O)(=O)CC2N1CCc1ccccc1` (stereo not given), the inhibition is 7.8%.

On to `CSc1ccccc1NC(=O)c1cc(C2CC2)on1`, for which the inhibition was -144%.

In the case of `O=C(NCc1cn2ccsc2n1)Nc1ccc(Cl)cc1`, the inhibition is 13.6%.

On to `Cc1ccc2nc(NC(=O)C3CCN(S(=O)(=O)c4ccc5c(c4)oc(=O)n5C)CC3)sc2c1`, for which the inhibition is -47.7%.

`CSc1ccccc1-c1nnc(-c2ccc(Cl)cc2)o1`: the inhibition was -19.4%.

With `Cc1ccnc(N2CCN(C(=O)CSc3nc4ccccc4nc3N3CCCCC3)CC2)c1`, the inhibition is 98.5% (active).

`Cc1sc(NC(=S)NC(=O)c2cccs2)nc1-c1ccc(CC(C)C)cc1`: the inhibition is 14.4%.

On to `CC(C)=CC(=O)Nc1nnc(-c2ccc(F)cc2)s1`, for which the inhibition is 9%.

As to `CCOc1ccc(C(=O)N(Cc2ccc(N(C)C)cc2)C2CCS(=O)(=O)C2)cc1` (stereo not given), the inhibition was 65.3% (active).

`COc1ccc2[nH]c3c(=O)n(Cc4ccco4)cnc3c2c1`: the inhibition is 26%.

Turning to `CCOc1ccc(C(O)Cn2c(=N)n(CCN3CCCCC3)c3ccccc32)cc1` (stereo not given), the inhibition was 23.4%.

`CC1(C)CCCC2=C1CC1C(=O)N(c3ccccc3)C(=O)C1C2` (stereo not given): the inhibition was 90.7% (active).

`Cc1nc2ncnn2c(C)c1CCC(=O)N1CCN(C(=O)c2ccco2)CC1`: the inhibition is -8.6%.

For the compound `Cc1c(C(=O)OC(C)C)sc(NC(=O)c2cccnc2)c1C#N`, the inhibition was 95.4% (active).

As to `CC(c1ccco1)N(C(=O)Nc1ccccc1)C1CCCCC1` (stereo not given), the inhibition was 81.3% (active).

Turning to `Cc1ccc(-c2noc(CCC(N)=O)n2)cc1`, the inhibition was 6.1%.

As for `O=C1c2ccccc2C(=O)N1CCc1nn[nH]n1`, the inhibition is 0.5%.

In the case of `N#Cc1c2c(c(-c3ccccc3)[nH]c1=O)CCCC2`, the inhibition is -12.7%.

On to `O=C(CCCN1C(=O)c2ccccc2C1=O)Oc1ccc(Cl)cc1`, for which the inhibition is 19.8%.

Consider `COc1ccc(CCNC(=O)CN2CCC(n3nnc4cc(F)ccc43)CC2)cc1OC`, for which the inhibition was 28.1%.

For `COCCCNC(=O)CCc1nc2cccnc2n1Cc1ccc(OC)cc1`, the inhibition is -1.2%.

With `O=C(CNC(=O)Cc1ccccc1)NCC(=O)OCC(=O)c1ccccc1Cl`, the inhibition is -33.1%.

One may read the inhibition as the change of the read-out against control, counted positive when it falls.
